A number with no mark means an inactive call. Inconclusive results are not listed. Where a call stands in place of a potency, no number is given. Calls of active or inactive are those of the source. Unless noted, calls follow the shape of the dose curve; as a rule, active = well fitted curve in the direction sought with a large enough effect in the repeat runs; inconclusive = weak or mixed curves; inactive = no such curve, though single readings can be large; an effect the other way counts as inactive or inconclusive.
Experiments:
[1] = qHTS assay to identify small molecule antagonists of the androgen receptor (AR) signaling pathway using the MDA cell line in the presence of 0.5 nM R1881 - cell viability counter screen (AID 1259242); also: nearly all actives have a fitted effect of over 45% in size
Procedure, shortened: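 Cytotoxicity toward MDA-kb2 cells is measured by CellTiter-Fluor live-cell protease fluorescence after 16 hr compound exposure at 37C in the presence of 0.5 nM R1881 stimulator.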

[2] = target: Estrogen receptor (Homo sapiens) (UniProt P03372); test: qHTS assay to identify small molecule antagonists of the estrogen receptor alpha (ER-alpha) signaling pathway using the BG1 cell line in the presence of 0.1 nM 17-beta-estradiol (AID 1259244); also: nearly all actives have a fitted effect of over 50% in size; also: potency is read from the fitted curve at half-maximal effect
Procedure, shortened: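 After 5 days in hormone-depleted medium (charcoal-stripped serum, no phenol red), VM7Luc4E2 cells were seeded, incubated 24 h, then co-treated with compound and 0.1 nM (final) estradiol for 22 h before luminescence detection.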

[3] = qHTS assay to identify small molecule HDAC inhibitors (AID 1259364); also: top concentration of the series differs between compounds; nearly all actives have a fitted effect of over 45% in size
Procedure, shortened: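 Homogeneous cell-based luminescent assay of endogenous class I/II HDAC activity; HCT-116 cells, 2 h compound exposure, 30 min HDAC-Glo development at RT.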

[4] = qHTS assay to identify small molecule HDAC inhibitors - cell viability counter screen (AID 1259365); also: series mostly up to about 92 µM; nearly all actives have a fitted effect of over 50% in size
Procedure, shortened: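 Cytotoxicity was gauged in wild-type HCT-116 cells after a brief 2hr treatment with DMSO-dissolved compounds at 37C and 5% CO2, using CellTiter-Glo luminescence developed for 30min at room temperature.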

[5] = qHTS assay to identify small molecule agonists of the sonic hedgehog signaling (Shh) pathway - cell viability counter screen (AID 1259366); also: nearly all actives have a fitted effect of over 50% in size; also: potency is read from the fitted curve at half-maximal effect
Procedure, shortened: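 Stable Gli1-Luc NIH/3T3 clone, 2,000 cells/well. Compound exposure 24hr at 37C. Read-out: CellTiter-Fluor fluorescence.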

[6] = qHTS assay to identify small molecule antagonists of the sonic hedgehog signaling (Shh) pathway - cell viability counter screen (AID 1259367); also: nearly all actives have a fitted effect of over 55% in size; also: potency is read from the fitted curve at half-maximal effect
Procedure, shortened: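 Seed 3T3 Gli1-Luc cells at 2,000 per well; incubate 4 hr; add compound in DMSO, then conditioned medium; incubate at 37C with 5% CO2; add CellTiter-Fluor after 23 hr; read fluorescence 1 hr later.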

[7] = qHTS assay to identify small molecule agonists of the sonic hedgehog signaling (Shh) pathway (AID 1259368; calls by dose curve;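 also: NIH/3T3-derived 3T3Gli1-Luc cells carrying a stable Gli1-driven firefly luciferase reporter; series mostly up to about 92 µM; nearly all actives have a fitted effect of over 15% in size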)
Procedure, shortened: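 Steps: seed 3T3 Gli1-Luc cells, incubate 4 hr at 37 C, pin-transfer compounds in DMSO alongside a positive control, incubate 24 hr, add luciferase detection reagent, wait 30 min at room temperature, read luminescence.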

[8] = qHTS assay to identify small molecule antagonists of the sonic hedgehog signaling (Shh) pathway (AID 1259369; calls by dose curve; also: nearly all actives have a fitted effect of over 45% in size)
Procedure, shortened: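 Inhibition of Shh signalling is measured as reduced Gli1-response-element firefly luciferase output in an NIH/3T3-derived stable reporter clone stimulated with conditioned medium for 24hr.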

[9] = target: Androgen receptor (Homo sapiens) (UniProt P10275); test: qHTS assay to identify small molecule antagonists of the androgen receptor (AR) signaling pathway using the MDA cell line in the presence of 0.5 nM R1881 (AID 1259243); also: nearly all actives have a fitted effect of over 50% in size
Procedure, shortened: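 Steps: seed MDA-kb2 cells, incubate 5 hr at 37C; pin-transfer compounds in DMSO; add R1881 to 0.5 nM final; incubate 16 hr; add ONE-Glo, wait 30 min at room temperature; read luminescence.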

[10] = qHTS assay to identify small molecule phospholipidosis (PLD) inducers (AID 1259344; active = well fitted curve in the direction sought with a large enough effect; an effect the other way counts as inactive or inconclusive)
Procedure, shortened: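 Quantitative HTS in HepG2: compound plus LipidTOX Red dye for 24 h, paraformaldehyde fixation with Hoechst 33342, widefield high-content imaging; amiodarone as positive and DMSO as negative control.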

Chain of Estrogen receptor (Homo sapiens) (P03372 whole entry, looked up): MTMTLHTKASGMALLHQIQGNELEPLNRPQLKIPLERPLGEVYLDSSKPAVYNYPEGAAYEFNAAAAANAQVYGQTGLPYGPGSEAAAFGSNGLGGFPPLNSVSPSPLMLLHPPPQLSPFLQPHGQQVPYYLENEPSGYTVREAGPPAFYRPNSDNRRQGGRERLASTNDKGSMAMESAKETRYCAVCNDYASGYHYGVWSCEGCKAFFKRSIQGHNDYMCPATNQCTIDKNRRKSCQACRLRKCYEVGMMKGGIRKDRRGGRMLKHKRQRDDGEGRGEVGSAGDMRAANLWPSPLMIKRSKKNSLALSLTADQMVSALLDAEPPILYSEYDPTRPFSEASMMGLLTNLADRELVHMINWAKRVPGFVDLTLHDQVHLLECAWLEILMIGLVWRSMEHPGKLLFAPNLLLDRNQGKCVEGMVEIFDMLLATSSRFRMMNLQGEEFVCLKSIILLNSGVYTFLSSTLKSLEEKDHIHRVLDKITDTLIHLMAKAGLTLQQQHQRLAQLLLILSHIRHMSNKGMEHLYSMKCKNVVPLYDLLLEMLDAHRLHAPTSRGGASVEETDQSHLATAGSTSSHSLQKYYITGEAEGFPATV
Chain of Androgen receptor (Homo sapiens) (P10275 whole entry, looked up): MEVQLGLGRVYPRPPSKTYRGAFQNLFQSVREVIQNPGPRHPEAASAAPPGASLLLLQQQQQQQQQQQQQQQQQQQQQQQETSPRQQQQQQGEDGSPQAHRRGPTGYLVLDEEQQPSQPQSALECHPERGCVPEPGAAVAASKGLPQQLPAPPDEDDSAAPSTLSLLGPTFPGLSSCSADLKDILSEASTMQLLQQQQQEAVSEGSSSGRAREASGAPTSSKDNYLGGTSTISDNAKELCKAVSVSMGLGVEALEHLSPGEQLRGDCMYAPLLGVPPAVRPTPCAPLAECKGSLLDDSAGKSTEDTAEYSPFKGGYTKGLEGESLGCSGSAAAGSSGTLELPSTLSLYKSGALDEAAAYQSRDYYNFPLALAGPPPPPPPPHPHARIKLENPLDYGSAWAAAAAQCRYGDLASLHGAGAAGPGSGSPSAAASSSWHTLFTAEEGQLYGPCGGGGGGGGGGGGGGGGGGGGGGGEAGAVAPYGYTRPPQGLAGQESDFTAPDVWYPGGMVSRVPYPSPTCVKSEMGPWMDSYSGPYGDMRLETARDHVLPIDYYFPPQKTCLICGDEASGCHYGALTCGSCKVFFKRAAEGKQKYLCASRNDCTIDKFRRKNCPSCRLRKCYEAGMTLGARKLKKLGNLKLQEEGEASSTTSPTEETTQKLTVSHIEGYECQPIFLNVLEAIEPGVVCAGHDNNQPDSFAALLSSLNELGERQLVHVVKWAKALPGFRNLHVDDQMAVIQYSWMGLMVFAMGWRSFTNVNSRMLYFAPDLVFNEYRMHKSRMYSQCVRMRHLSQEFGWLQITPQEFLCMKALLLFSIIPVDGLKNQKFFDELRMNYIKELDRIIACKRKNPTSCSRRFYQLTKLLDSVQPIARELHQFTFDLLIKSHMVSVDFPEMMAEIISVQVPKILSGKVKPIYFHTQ

SMILES	Potency [1]	Potency [2]	Potency [3]	Potency [4]	Potency [5]	Potency [6]	Potency [7]	Potency [8]	Potency [9]	Potency [10]
COC(=O)CC(C)CCC=C(C)C (centres undefined)	inactive	inactive	inactive	inactive	inactive	inactive	inactive	–	–	–
CCCCCCCCCCCCCCCC	inactive	inactive	inactive	inactive	inactive	inactive	inactive	inactive	–	–
CS(C)(=O)=O	inactive	inactive	inactive	inactive	inactive	inactive	inactive	–	–	–
CCOC(/C=C(\C)CCC=C(C)C)OCC	inactive	inactive	inactive	inactive	inactive	inactive	inactive	–	–	–
CC(C)=C1CC[C@@H](C)CC1=O	inactive	inactive	inactive	inactive	inactive	inactive	inactive	–	–	–
CNC(=S)NN	inactive	48.6 µM (active)	inactive	inactive	30.6 µM (active)	17.2 µM (active)	inactive	–	–	–
c1ccc2c(c1)CCC2	inactive	–	inactive	–	inactive	inactive	inactive	–	inactive	–
CC(=O)Oc1ccc(C2(c3ccc(OC(C)=O)cc3)C(=O)Nc3ccccc32)cc1	inactive	0.168 µM (active)	inactive	inactive	–	inactive	inactive	–	–	inactive
CCCCCCCCCCCCCCNCCO	inactive	inactive	inactive	inactive	inactive	inactive	inactive	–	–	inactive
CCc1cccc(CC)c1N(COC)C(=O)CS(=O)(=O)O	inactive	inactive	inactive	inactive	inactive	inactive	inactive	inactive	–	–
CCN(CC)c1cccc(C)c1	inactive	inactive	inactive	inactive	inactive	inactive	inactive	inactive	–	–
Brc1ccccn1	inactive	inactive	inactive	inactive	inactive	inactive	inactive	inactive	–	–
CCOC(=O)[C@@](C)(N)Cc1ccc(O)c(O)c1	inactive	inactive	inactive	inactive	inactive	–	–	–	–	–
C=CC(C)(CCC=C(C)C)OC(=O)/C=C/c1ccccc1 (centres undefined)	inactive	–	inactive	–	inactive	inactive	inactive	–	inactive	–

— PubChem BioAssay (Tox21)
